The supplement of paper PMC9254222
Whole data set: some 1,100 compounds, median “Wnt reporter firefly/Renilla luciferase ratio relative to plate median” near 1.1, cut for the highest 2% near 1.6. Shown is part of a subset that was picked to be rich in the highest values.

Tested on: HEK293T (UBE3A T485A transfected, BAR Wnt reporter)
Test: Wnt reporter firefly/Renilla luciferase ratio relative to plate median (fold (linear ratio)); higher = more Wnt/beta-catenin reporter activation
Settings: 24 h
Method in brief: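 Chemicals at 0.01–100 uM were left on transfected HEK293T cells for 24 h, after a four-hour wait following transfection. The cells held a BAR firefly luciferase Wnt reporter, TK-Renilla and an expression plasmid. Wnt activity, as the firefly/Renilla ratio from a Dual-Glo luciferase readout, and cell health, as raw Renilla, were median-centred within each plate. Results average four biological replicates.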

SMILES | Wnt reporter firefly/Renilla luciferase ratio (concentration: 0.1 uM) | Wnt reporter firefly/Renilla luciferase ratio (concentration: 1 uM) | Wnt reporter firefly/Renilla luciferase ratio (concentration: 10 uM) | Wnt reporter firefly/Renilla luciferase ratio (concentration: 100 uM) | Wnt reporter firefly/Renilla luciferase ratio (concentration: 0.01 uM)
O=c1ccn(C2OC(COP(=O)(O)OP(=O)(O)OP(=O)(O)O)C(O)C2O)c(=O)[nH]1 (centres undefined) | 1.13 | 1.15 | 1.07 | 1.94 | 1.43
CCSC(=O)N(CC(C)C)CC(C)C [Butylate] | 1.31 | 1.21 | 1.71 | 0.486 | 1.05
NC(=O)N/N=C/c1ccc([N+](=O)[O-])o1 [Nitrofurazone] | 1.22 | 1.02 | 0.506 | 0.32 | –
Cl.Nc1ccn([C@@H]2O[C@H](CO)[C@@H](O)[C@@H]2O)c(=O)n1 [Cytarabine hydrochloride] | 1.1 | 0.941 | 0.171 | 0.125 | –
CCCCCCCCO [1-Octanol] | 0.948 | 0.949 | 1.11 | 1.09 | –
C[C@@H](Oc1ccc(CNC(=O)c2cccnc2Oc2ccc3c(c2)OCO3)c(F)c1)C(=O)O | 1.14 | 1.12 | 1.13 | 1.33 | –
CC(=O)c1ccc2c(c1)[C@H](NC(=O)c1ccc(F)cc1)[C@@H](O)C(C)(C)O2 [Carabersat] | 1.27 | 1.07 | 1.04 | 1.43 | –
[Cl-].c1ccc(C[n+]2cccc3ccccc32)cc1 [1-Benzylquinolinium chloride] | 0.993 | 0.903 | 1.05 | – | –
C=C(C)C(N)=O [Methacrylamide] | 1.22 | 1.04 | 1.05 | 1.25 | –
CS(=O)(=O)c1ccc([C@@H](C[C@H]2CCC(=O)C2)C(=O)Nc2cnccn2)cc1Cl [Piragliatin] | 1.03 | 0.959 | 1.02 | 1.3 | –
CCCCCCCCCCCCc1ccccc1S(=O)(=O)O [Dodecylbenzenesulfonic acid] | 1.14 | 1.13 | 1.2 | 1.04 | –
CCCCCCCCCCCCCCCCOS(=O)(=O)[O-].[Na+] [Sodium hexyldecyl sulfate] | 0.784 | 1.09 | 0.931 | 1.7 | –
CCCCCOC(C)=O [Pentyl acetate] | 1.22 | 0.968 | 1.4 | 1.61 | –
CCOCCO [2-Ethoxyethanol] | 1.04 | 1.01 | 1.18 | 1.25 | –
CC(=O)OC1CC(C)OC(C)O1 (centres undefined) [Dimethoxane] | 1.1 | 0.976 | 0.952 | 0.736 | –
OC[C@H]1O[C@@H]2O[C@H]3[C@H](O)[C@@H](O)[C@@H](O[C@H]4[C@H](O)[C@@H](O)[C@@H](O[C@H]5[C@H](O)[C@@H](O)[C@@H](O[C@H]6[C@H](O)[C@@H](O)[C@@H](O[C@H]7[C@H](O)[C@@H](O)[C@@H](O[C@H]1[C@H](O)[C@H]2O)O[C@@H]7CO)O[C@@H]6CO)O[C@@H]5CO)O[C@@H]4CO)O[C@@H]3CO [alpha-Cyclodextrin] | 1.02 | 1.09 | 0.976 | 0.971 | –
CNCc1ccc(NC(=O)c2c[nH]c3c2C(=O)CCC3)cc1 | 1.24 | 1.06 | 1.69 | 0.318 | –
Oc1ccccc1 [Phenol] | 0.93 | 1.28 | 1.19 | 1.35 | –
CCCc1ccccc1 [Propylbenzene] | 0.987 | 0.856 | 0.88 | 1.43 | –

SMILES | Wnt reporter firefly/Renilla luciferase ratio (concentration: 0.1 uM) | Wnt reporter firefly/Renilla luciferase ratio (concentration: 1 uM) | Wnt reporter firefly/Renilla luciferase ratio (concentration: 10 uM) | Wnt reporter firefly/Renilla luciferase ratio (concentration: 100 uM) | Wnt reporter firefly/Renilla luciferase ratio (concentration: 0.01 uM)
O=C(CCCCCCC(=O)Nc1ccccc1)NO [Vorinostat (SAHA)] | 1.23 | 1.05 | 3.08 | – | 1.33
CC[C@H](C)[C@@H](C(=O)O)n1sc2ccccc2c1=O | 0.996 | 0.949 | 0.684 | 0.568 | –
O=C(O)/C=C/C(=O)O.O=C1c2ccccc2C(=O)N1CCc1noc(-c2ccc(CN3CCCCCC3)s2)n1 | 1.17 | 1.07 | 0.907 | 0.252 | –
CC(=O)OC1C(=O)C2(C)C(O)CC3OCC3(OC(C)=O)C2C(OC(=O)c2ccccc2)C2(O)CC(OC(=O)C(O)C(NC(=O)c3ccccc3)c3ccccc3)C(C)=C1C2(C)C (centres undefined) [Taxol] | 0.822 | 0.575 | 0.409 | 1.98 | 1.29
CO[C@H]1/C=C/O[C@@]2(C)Oc3c(C)c(O)c4c(O)c(c(/C=N/N5CCN(C)CC5)c(O)c4c3C2=O)NC(=O)/C(C)=C\C=C\[C@H](C)[C@H](O)[C@@H](C)[C@@H](O)[C@@H](C)[C@H](OC(C)=O)[C@@H]1C [Rifampicin] | 1.29 | 1.07 | 1.27 | 0.362 | –
OCC(O)CO [Glycerol] | 1.1 | 0.905 | 1.05 | 1.04 | –
c1ccc(C(O[C@@H]2CCCN(CCc3ccc4c(c3)OCO4)C2)c2ccccc2)cc1 [Zamifenacin] | 1.15 | 1.05 | 0.996 | 1.13 | –
O=C(N[C@@H](Cc1ccccc1)[C@@H](O)C(=O)N1C[C@@H](O)[C@@H](O)C1)c1cc2cc(Cl)ccc2[nH]1 [Ingliforib] | 1.29 | 1.69 | 0.888 | 0.353 | –
COc1cc2c3c(n(CCCn4ccnc4)c(=O)c2cc1OC)-c1cc2c(cc1C3=O)OCO2.Cl | 0.457 | 0.72 | 0.631 | 0.938 | 1.15
C=CCc1ccc(O)c(OC)c1 [Eugenol] | 1.02 | 1.13 | 1.19 | 1.55 | –
O=[N+]([O-])C(CO)(CO)CO [2-(Hydroxymethyl)-2-nitro-1,3-propanediol] | 0.982 | 1.11 | 1.27 | 1.27 | –
CC[C@H](NC(=O)c1cc(F)ccc1[N-]S(=O)(=O)c1cccc2cccnc12)c1ccccc1.[Na+] | 1.22 | 1.08 | 1.18 | 0.234 | –
O=C(CCCN1CCC(O)(c2ccc(Cl)cc2)CC1)c1ccc(F)cc1 [Haloperidol] | 1.01 | 0.984 | 0.916 | 0.572 | –
CCCCCCCC[Si](OCC)(OCC)OCC [Triethoxyoctylsilane] | 1.15 | 0.902 | 1.05 | 1.38 | –
CN(C)C(=O)NC1(c2ccccc2)CCN(CCC[C@@]2(c3ccc(Cl)c(Cl)c3)CCCN(C(=O)c3ccccc3)C2)CC1 | 1.08 | 0.903 | 0.985 | – | –
CC(=O)OCCC(C)C [3-Methylbutyl acetate] | 1.41 | 0.938 | 1.03 | 1.09 | –
CC/C(=C(\c1ccccc1)c1ccc(OCCN(C)C)cc1)c1ccccc1.O=C(O)CC(O)(CC(=O)O)C(=O)O [Tamoxifen citrate] | 0.922 | 0.964 | 0.891 | 1.01 | –
CC(C)(O)c1ccc(CNC(=O)c2cccnc2Oc2ccc(F)cc2)cc1 | 0.96 | 1.05 | 1.22 | 0.695 | –
O=C(O)c1cccc(C(=O)O)c1 [1,3-Benzenedicarboxylic acid] | 1.21 | 1.28 | 1.24 | 1.02 | –
